Tests used:
Conditions in all cases: concentration: 1 μM,replicates: in singlicate; n = 1
[1] = test system: NEK11
[2] = test system: NEK1
[3] = test system: NEK2
[4] = test system: NEK3
[5] = test system: NEK4
[6] = test system: NEK5
[7] = test system: NEK6
[8] = test system: NEK7
[9] = test system: NEK9
[10] = test system: T1, NIK
T1 construct: gene MAP3K14
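Note: KINOMEscan kinase panel screen.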

Structure (SMILES)	%Inh [1]	%Inh [2]	%Inh [3]	%Inh [4]	%Inh [5]	%Inh [6]	%Inh [7]	%Inh [8]	%Inh [9]	%Inh [10]
O=C(Nc1ccc(Oc2ccc3nc(NC(=O)C4CC4)cn3n2)c(F)c1)c1cccn(-c2ccccc2)c1=O	0%	0%	0%	8%	0%	54%	6%	0%	0%	0%
NC(=O)Nc1sc(-c2ccc(F)cc2)cc1C(N)=O [GW789449]	0%	0%	0%	47%	19%	36%	13%	0%	0%	37%
COc1cccc(OC)c1C(=O)Nc1cccc(-c2nn3ccccc3c2-c2ccnc(Nc3cccc(F)c3)n2)c1 [GSK361065]	0%	0%	4%	7%	0%	10%	17%	0%	0%	0%
CCn1c(-c2nonc2N)nc2cncc(CNC3CCNCC3)c21.Cl [SB-747651]	11%	0%	0%	15%	28%	2%	0%	6%	38%	13%
O=C(Nc1cccc(C(F)(F)F)c1)c1cccc(Oc2ccc3nccn3n2)c1	52%	0%	0%	17%	0%	12%	2%	0%	0%	36%
O=C1NCCc2[nH]c(-c3ccncc3)cc21	0%	0%	0%	18%	0%	2%	29%	0%	0%	44%
Cc1cccc(-c2nc(Nc3ccncc3)c3sccc3n2)n1 [GW869641]	31%	0%	5%	10%	14%	4%	16%	3%	14%	0%
CS(=O)(=O)c1cccc(CNc2nc(Nc3ccc4c(c3)[C@@H]3C[C@@H]4CNC3=O)ncc2C(F)(F)F)c1	0%	0%	0%	23%	1%	0%	19%	12%	2%	26%
Cn1ccc2ncnc(Oc3ccc(NC(=O)Nc4cccc(C(F)(F)F)c4)c(Cl)c3)c21	0%	0%	0%	9%	0%	0%	9%	0%	0%	7%
COc1cc(Nc2nccc(N3CCC(NC(=O)c4cccc(C#N)c4)C3)n2)cc(OC)c1OC (stereo not drawn) [GSK1379751]	0%	33%	13%	34%	2%	97.1%	33%	11%	0%	27%
COc1cccc(CNC(=O)NC2CCN(c3ccnc(Nc4cc(OC)c(OC)c(OC)c4)n3)C2)c1 (stereo not drawn) [GSK1379765]	15%	0%	0%	45%	31%	95.9%	0%	15%	31%	30%
CC(=O)Nc1ccc(-c2cc3ncnc(SCC(=O)O)c3s2)cc1	0%	0%	1%	12%	6%	0%	4%	1%	5%	11%
Cc1ccc(C(=O)Nc2ccc(Oc3ccc4nc(NC(=O)C5CC5)cn4c3)c(F)c2)c(=O)n1-c1ccccc1	0%	0%	5%	0%	0%	0%	0%	0%	0%	0%
CCCC(=O)Nc1n[nH]c2ncccc12 [SB-601436]	4%	0%	0%	0%	0%	0%	0%	13%	0%	10%
CSc1nccc(-c2c(-c3ccc(F)cc3)ncn2CCCN2CCOCC2)n1.Cl [SB-217146]	0%	0%	0%	38%	0%	0%	0%	8%	0%	33%

Reference: paper PMC5540273 (PLoS ONE, 2017)
